E coli Lon inh – inhibitors of E. coli Lon protease, primary screen, biochemical, fluorescence polarization. P0A9M0. purified E. coli Lon protease. inhibition, % at 7.94 µM. 360,000 tested, 0.42% active. AID 602123, 2011; in the data active = inhibition above about 13%, passing the limit was not always enough
GLD-1 RNA inh – GLD-1/TGE RNA complex disruptors, primary screen, biochemical, fluorescence polarization; Female germline-specific tumor suppressor gld-1 (Caenorhabditis elegans), Q17339; purified GLD-1 + fluorescein TGE RNA; inhibition, % at 5.96 µM; 320,000 tested, 0.44% active;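 active = percent inhibition above a per-plate cutoff, the plate mean of test compounds plus 3 SD, cut at about 30% in these data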
Bcl-xL primary – inhibitors of human Bcl-xL, primary screen, biochemical, fluorescence polarization, HTS; Bcl-2-like protein 1 (Homo sapiens), Q07817; GST-Bcl-xL / FITC-Bim BH3 peptide fluorescence polarization; inhibition, % at 10.9 µM; 320,000 tested, 0.7% active; AID 2129, 2009;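 active = inhibition above the mean of all tested compounds plus 3 SD, cutoff set per campaign, cut at about 30% in these data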;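 note: inhibitors lower millipolarization by displacing the labeled peptide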
Target sequence (Q07817 whole entry, looked up): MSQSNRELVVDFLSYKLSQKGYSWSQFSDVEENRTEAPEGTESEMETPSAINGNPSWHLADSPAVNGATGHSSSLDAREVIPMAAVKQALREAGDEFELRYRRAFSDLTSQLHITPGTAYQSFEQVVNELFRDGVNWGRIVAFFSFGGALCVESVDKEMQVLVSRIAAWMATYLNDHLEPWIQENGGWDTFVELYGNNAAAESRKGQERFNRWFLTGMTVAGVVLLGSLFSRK
EBV gp42 block – Epstein-Barr virus gp42 inhibitors, primary screen, biochemical, uHTS, fluorescence polarization; Glycoprotein 42 (Epstein-Barr virus (strain AG876)), Q1HVG2; Fluorescence polarization binding assay, mP read-out; inhibition, % (tested at 21.74 µM); 220,000 tested, 0.42% active; in the data active = inhibition above about 50%
MCL1 BIM primary – inhibitors of MCL1 binding to BIM-BH3, primary screen, biochemical, fluorescence polarization; Induced myeloid leukemia cell differentiation protein Mcl-1 (Homo sapiens), Q07820; GST-MCL1 / FITC-Bim-BH3 fluorescence polarization; inhibition, % at 10.9 µM; 320,000 tested, 0.68% active; AID 2057, 2009;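 active = inhibition above the mean inhibition of all tested compounds plus 3 SD, set per campaign, cut at about 40% in these data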;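 note: higher means more loss of mP so more displacement of Bim peptide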
Target sequence (Q07820 whole entry, looked up): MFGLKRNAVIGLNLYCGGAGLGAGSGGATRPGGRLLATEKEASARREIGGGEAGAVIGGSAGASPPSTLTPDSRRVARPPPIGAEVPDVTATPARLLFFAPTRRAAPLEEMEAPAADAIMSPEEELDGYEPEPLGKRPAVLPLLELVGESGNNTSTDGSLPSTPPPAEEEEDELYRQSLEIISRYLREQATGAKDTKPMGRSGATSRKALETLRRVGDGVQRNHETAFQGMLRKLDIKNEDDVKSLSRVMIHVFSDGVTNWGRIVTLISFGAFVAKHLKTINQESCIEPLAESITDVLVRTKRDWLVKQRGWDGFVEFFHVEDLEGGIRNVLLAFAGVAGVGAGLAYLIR
MEX-5 binding – MEX-5 zinc finger RNA-binding disruptors – biochemical, C. elegans, fluorescence polarization, MLPCN library, primary screen; 300,000 tested, 0.38% active; MEX-5/FITC-TCR2 RNA binding; hits give low values; activity score (negative = inhibition of binding), % at 10 µM;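 active = inhibition past about -25% in most replicates, and total fluorescence under double the plate's negative control median, limit read from the data; inconclusive = replicates evenly split on the limit, or fluorescence at least double controls; inactive = too little inhibition in most replicates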
A number is an active result; 0 = inactive; ? = inconclusive; - = not tested or not shown; + = active, no number. The list is not random: actives were taken first. Their share in the collection is about 1.5%.

SMILES	E coli Lon inh	GLD-1 RNA inh	Bcl-xL primary	EBV gp42 block	MCL1 BIM primary	MEX-5 binding
CCCCCCc1cc2cc(S(=O)(=O)c3ccc(F)cc3)c(=O)oc2cc1O	0	60	0	0	0	0
CC(C)Cn1nc(-c2ccccc2)c2ccccc2c1=O	0	0	0	-	0	0
CC(C)c1cc(=O)oc2c3c4c(cc12)CCCN4CCC3	0	44.2	0	51.2	0	0
CCOC(=O)C(NCc1ccco1)(NC(=O)c1ccc(OC)cc1)C(F)(F)F (stereo not given)	0	0	0	118	0	0
COC(=O)C(Cc1ccccc1)NC(=O)C(CC(C)C)NC(=O)OC(C)(C)C (stereo not given)	0	0	0	0	0	0
CC1CCCC(C)N1C(=O)CSc1nnnn1-c1cccc2c1CCCC2 (stereo not given)	0	54.9	0	0	0	0
O=C(C1CCC(Cn2c(=S)[nH]c3ccccc3c2=O)CC1)N1CCN(c2ccccc2)CC1 (stereo not given)	0	0	0	-	0	0
Cc1ccc(CNC(=O)/C(C#N)=C\c2ccc(N(C)C)cc2)cc1	-	0	0	0	0	-60
C=CC1=C2C=C(C3CC3)N(CC3CC3)C=C2C(=O)C(C)(OC(=O)c2ccco2)C1=O (stereo not given)	0	0	0	-	0	0
Cc1cc2n(n1)C(c1c[nH]c3ccccc13)Nc1ccccc1-2 (stereo not given)	0	0	0	0	0	-32
COc1ccc(N(CC(=O)NCCc2ccc(S(N)(=O)=O)cc2)S(=O)(=O)c2c(C)noc2C)cc1	0	0	0	-	0	0
CCCCCN1C=CC=C/C1=C\C=C(C#N)C#N	0	0	0	0	0	-37
CCSc1nc2sc3c(c2c(=O)[nH]1)CCCC3	0	0	0	66	0	0
Cn1cccc1CC(=O)N/N=C/c1cccc2ccccc12	0	36	46	0	0	0
CCCCn1c(N)c(N(CC(C)C)C(=O)c2oc3ccc(OCC)cc3c2C)c(=O)[nH]c1=O	0	0	0	-	0	0
Oc1cc2c(cc1O)C1c3ccc(O)c(O)c3OCC1(O)C2 (stereo not given)	0	35	34	0	77	-
Clc1ccccc1C1Nc2cccc3cccc(c23)N1	0	0	38.1	-	0	0
O=C(c1cc2cc(Br)ccc2s1)N1CCOCC1	0	0	0	0	0	0
Cc1ccc(/C(O)=C/c2nc3cc(C)ccc3oc2=O)cc1	0	0	0	0	0	-120
CCOc1ccc(/C=C/C2=Cc3c(sc(NC(=O)CSc4n[nH]c(N)n4)c3C#N)C(C)(C)C2)cc1	0	31	0	0	0	0
CC(C(=O)N1CCCCC1)N1CCN(S(=O)(=O)c2ccc(Cl)cc2)CC1 (stereo not given)	0	0	0	-	0	-
O=C(Nc1ccc(F)cc1)C(=O)C1C(=O)Nc2ccccc21 (stereo not given)	0	0	0	0	0	0
CN(Cc1ccccc1)S(=O)(=O)c1ccc(NC(=S)NC(=O)C2CCCC2)cc1	0	0	0	0	0	0
CC1CCCCN1C(=O)CSc1nnc(-c2ccco2)o1 (stereo not given)	0	0	0	-	0	0
CCN(CC)C(=O)CSc1nnc2c3ccccc3n(C)c2n1	0	0	0	-	0	0
SMILES	E coli Lon inh	GLD-1 RNA inh	Bcl-xL primary	EBV gp42 block	MCL1 BIM primary	MEX-5 binding
COc1cccc(CNC(=O)c2ccc(S(=O)(=O)N3CCOCC3)cc2)c1	0	-	-	-	-	-
Cc1nc(N2CCN(Cc3ccccc3)CC2)c(C#N)c2c1COC(C)(C)C2	0	0	0	0	0	-34
COc1cc2c(c(OC)c1OC)C(=O)CO2	0	-	-	-	-	-
Cc1ccc(CNC(=O)CCc2nnc3ccc(N4CCC5(CC4)OCCO5)nn23)cc1	0	0	0	-	0	0
Cc1ccc(S(=O)(=O)NCC(=O)OCC(=O)NC(=O)NC2CCCC2)cc1	0	0	0	0	0	0
COc1ccc(-n2cc(CNCc3cnc4ccccn34)c(-c3cccc(F)c3)n2)cc1	0	0	0	0	0	-37
COc1ccc2c(Cl)c(C(=O)N/N=C3\CCCC(=O)C3)sc2c1	0	129	40	0	0	0
CCOc1ccc(S(=O)(=O)N2CCC(C(=O)NCc3ccccn3)CC2)cc1	0	0	0	-	0	0
Cn1cccc1CC(=O)N/N=C\c1c2ccccc2cc2ccccc12	0	0	33	0	51	0
CC(O)(c1ccc(F)c(F)c1)c1nc(-c2cccc(C(=O)O)c2)cs1 (stereo not given)	0	-	-	-	-	-
COC(=O)c1c(C(=O)OC)c2ccccn2c1C(=O)c1ccccc1	0	0	0	-	0	0
O=C(Nc1ccc2nc3ccccc3nc2c1)c1ccccc1	0	0	31	73	0	0
O=C(NCCCNC(=O)c1c(F)cccc1F)c1c(F)cccc1F	0	0	0	-	0	0
COc1ccccc1OCC(=O)OCC(=O)NC1CCCCC1	0	0	-	-	-	-
C(=N\NC(=Nc1ccccc1)c1ccccn1)/c1ccccn1	0	0	0	0	0	-54
CCN1/C(=C/C(C)=C/c2sc3ccccc3[n+]2CC)Sc2ccccc21	0	+	33	0	0	0
CC(C)OC(=O)c1sc2nc(-c3ccccc3)ccc2c1N	0	0	0	0	0	0
CCn1c(COc2ccccc2C)nnc1SCC(=O)N1CCC(C)CC1	0	0	0	76.3	0	0
COC(=O)/C(C#N)=C/c1c(Oc2cc(C)cc(C)c2)nc2c(C)cccn2c1=O	0	0	0	0	0	-41.0
O=C1C(Cl)=C(Nc2ccc3cn[nH]c3c2)C(=O)c2ccccc21	0	0	33	0	0	0
N#Cc1sc2nc(-c3ccccc3)cc(-c3ccco3)c2c1N	0	0	0	0	0	0
CC(=O)NNc1nc(-c2ccccc2)c2cc(Cl)ccc2n1	0	-	-	-	-	-
O=c1oc2ccc3ccccc3c2cc1-c1nc2ccccc2o1	0	0	0	-	0	-76
Cc1cc(C)nc(SCC(=O)Nc2cc(C)on2)n1	0	0	0	0	0	0
CNCc1ccccc1Sc1cccc(O)c1	0	0	0	0	0	0
CCOC(=O)Cc1csc(NC(=O)CCCc2ccccc2)n1	0	0	0	-	0	0
CCOC(=O)COn1c(=O)c(-c2ccc(F)cc2)[n+]([O-])c2ccccc21	0	-	-	-	-	0
